Screen size: about 310,000 compounds; about 14,000 (4.5%) showed an effect of 50% or more. Effects have a minus sign here. This excerpt belongs to a sample that is enriched for strong results.
biological target: human ether-à-go-go-related gene (hERG) potassium channel (human, UniProt Q12809); assay: primary screen, population patch clamp on CHO cells stably expressing hERG; higher = less effect of the substance
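Note: peak tail current of the secondary pulse compared with the same well before compound.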

human ether-à-go-go-related gene (hERG) potassium channel, sequence (Q12809 whole entry, looked up): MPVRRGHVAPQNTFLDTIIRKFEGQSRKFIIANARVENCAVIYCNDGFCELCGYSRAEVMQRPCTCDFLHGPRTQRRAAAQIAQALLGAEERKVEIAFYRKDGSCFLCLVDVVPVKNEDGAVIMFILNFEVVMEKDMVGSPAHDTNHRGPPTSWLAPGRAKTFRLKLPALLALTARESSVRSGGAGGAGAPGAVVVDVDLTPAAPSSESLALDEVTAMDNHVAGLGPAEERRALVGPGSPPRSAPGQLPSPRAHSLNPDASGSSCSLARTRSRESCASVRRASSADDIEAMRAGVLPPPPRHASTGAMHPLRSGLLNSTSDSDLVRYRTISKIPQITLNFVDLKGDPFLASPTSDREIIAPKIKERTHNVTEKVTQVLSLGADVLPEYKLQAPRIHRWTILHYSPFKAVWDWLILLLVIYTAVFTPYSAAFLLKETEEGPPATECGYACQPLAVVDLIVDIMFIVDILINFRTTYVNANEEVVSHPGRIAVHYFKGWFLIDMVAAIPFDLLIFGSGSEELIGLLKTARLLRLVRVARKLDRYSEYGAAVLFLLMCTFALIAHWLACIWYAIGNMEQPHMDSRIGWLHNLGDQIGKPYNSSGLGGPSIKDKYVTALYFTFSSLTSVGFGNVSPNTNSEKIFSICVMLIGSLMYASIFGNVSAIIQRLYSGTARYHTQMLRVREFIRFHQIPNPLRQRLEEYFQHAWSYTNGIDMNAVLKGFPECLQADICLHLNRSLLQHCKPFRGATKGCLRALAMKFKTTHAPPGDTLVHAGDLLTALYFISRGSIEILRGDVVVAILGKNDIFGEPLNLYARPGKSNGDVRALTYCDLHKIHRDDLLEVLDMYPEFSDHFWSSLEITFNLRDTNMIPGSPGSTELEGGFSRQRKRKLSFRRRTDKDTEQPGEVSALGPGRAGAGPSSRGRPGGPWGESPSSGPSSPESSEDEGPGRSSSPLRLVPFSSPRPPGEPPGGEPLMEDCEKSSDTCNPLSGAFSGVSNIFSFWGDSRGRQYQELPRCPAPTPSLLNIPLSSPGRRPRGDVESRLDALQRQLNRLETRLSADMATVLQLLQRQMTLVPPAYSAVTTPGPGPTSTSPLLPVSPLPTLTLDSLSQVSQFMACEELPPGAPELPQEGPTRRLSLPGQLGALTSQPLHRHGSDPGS

| Compound | hERG current change (%, negative = inhibition) at 10uM [%] |
| --- | --- |
| COc1ccc(C2CC(c3cccs3)=NN2c2ccc(F)cc2)cc1OC (centres unmarked) | 26.6 |
| CN(C)C(=O)c1nc2ccc(Cl)cn2c1CN1CCCC(OCc2cccnc2)C1 (centres unmarked) | -57.9 |
| CCN(CC)CCNc1nc2c(c(=O)n(C)c(=O)n2C)n1C/C=C(/C)Cl | -58.9 |
| CCNC(=S)N1CCC(NC(=O)c2ccco2)CC1 | 6.16 |
| Cc1ccccc1-n1nc2c(c1NC(=O)c1ccc(Br)o1)CSC2 | -7.03 |
| O=C(c1cc(-c2ccc(Cl)s2)nc2ccccc12)N1CCOCC1 | -17 |
| Cc1ccccc1N(C(=O)c1csnn1)C(C(=O)NC1CCCCC1)c1ccncc1 (centres unmarked) | 10.7 |
| CCCCc1ccc(NC(=O)C(=O)NCCN2CCN(Cc3ccc([N+](=O)[O-])cc3)CC2)cc1 | -66.7 |
| Cc1ccc2c(CSc3nnnn3C)cc(=O)oc2c1 | -42.4 |
| C=CCn1c(SCC(=O)Nc2ccc(C(=O)OCC)cc2)nnc1-c1cccs1 | 16.7 |
| O=C(Nc1ccc(N2CCN(C(=O)c3cccs3)CC2)cc1)c1ccc(F)cc1 | -15.3 |
| COC(=O)c1ccc(N2CCN(C)CC2)c(NC(=O)COc2ccc(C)cc2)c1 | -20 |
| CCn1c(SCC(=O)N2CCN(c3cccc(Cl)c3)CC2)nc2ccccc2c1=O | -39.1 |
| C[C@H](NC(=O)c1cc2c([nH]c3ccccc32)c(-c2ccccc2)n1)C(=O)O | 11.8 |
| O=C(NCCCN1CCOCC1)c1ccc(-n2nc(C(F)(F)F)cc2-c2cccs2)cc1 | -80.4 |
| COc1ccc(C(=O)NCCc2ccccc2F)cc1OC1CCN(C(C)=O)CC1 | 4.19 |
| Cc1ccc(-c2nn(-c3cc(Cl)ccc3[N+](=O)[O-])c(=O)c3ccccc23)cc1 | -22.1 |
| O=C(CN1CCCC1)Nc1c2c(nc3ccccc13)N(Cc1ccccc1)CC2.O=C(O)C(=O)O | 6.05 |
| COc1ccccc1-n1c(=O)c2c3c(sc2n2c(=S)[nH]nc12)CCC3 | 21.1 |

| Compound | hERG current change (%, negative = inhibition) at 10uM [%] |
| --- | --- |
| O=C(CSc1ccccn1)Nc1ccc2c(c1)oc1ccccc12 | 12.8 |
| C=C(C)c1cccc(C(C)(C)NC(=O)N2CCN(CC)CC2)c1 | 7.13 |
| COc1ccc(C(=O)C[n+]2cc(-c3ccc(OC)cc3)n3c2CCCC3)cc1.[Br-] | -10.1 |
| Cc1nn(C(=O)c2cccc([N+](=O)[O-])c2)c(C)c1Sc1ccccc1 | 7.61 |
| CCCN(CCC)CCCNC(=S)Nc1ccc2nc3n(c(=O)c2c1)CCCCC3 | 6.36 |
| Cc1cc(-n2c(SCC(=O)NCCC3=CCCCC3)nc3n[nH]c(C)c3c2=N)ccc1Cl | 4.5 |
| CCN(CC)C(=O)c1sc(NC(=O)Cc2cccs2)c(C#N)c1C | -6.24 |
| CSc1ccc(/C=N/NC(=O)CN2CCN(Cc3ccccc3)CC2)cc1 | -74.6 |
| O=C(NC1CCCCC1)c1cc(-c2cccc(Cl)c2)on1 | 11.7 |
| COc1ccc(C2NC(=O)CCC2[N+](=O)[O-])c(OC)c1OC (centres unmarked) | 12.2 |
| Cc1cccc(C(=O)NCC(=O)N2CCN(S(=O)(=O)c3ccccc3)CC2)c1 | -10.8 |
| CCC(=O)NNC(=S)NC(=O)c1ccc(C)cc1 | 22.4 |
| COc1cc(OC)cc(C(=O)OCC(=O)Nc2ccc(F)cc2F)c1 | 4.34 |
| COc1ccc(CN2CCC(n3nccc3NC(=O)c3cccc(F)c3)CC2)cc1O | -80.4 |
| CC1(C)CC(=O)C2=C(C1)c1c(ccc3ccccc13)NC2c1ccco1 (centres unmarked) | 14.1 |
| COc1ccc(-c2nnc(SCC(=O)NCc3cccs3)n2C)cc1 | -1.49 |
| O=C(COC(=O)c1cc(=O)[nH]c2ccccc12)Nc1ccc(Cl)cn1 | 6.92 |
| Fc1cccc(NC(=S)NCCCN2CCOCC2)c1 | -0.1 |
| O=C(Nc1cccc(Cl)c1N1CCOCC1)c1cccs1 | -23.5 |

| Compound | hERG current change (%, negative = inhibition) at 10uM [%] |
| --- | --- |
| NC(=O)C(=O)N/N=C/c1c2ccccc2cc2ccccc12 | -11.1 |
| COc1ccc(-c2csc(NC(=O)c3ccc(S(=O)(=O)N4CCc5ccccc5C4)cc3)n2)c(OC)c1 | 23 |
| CCc1cc(C(c2cccc(OC)c2)N2CCOCC2)c(NC(=O)c2ccccc2)s1 (centres unmarked) | -1.91 |
| CC(=O)Oc1ccc(-c2cccc(C(=O)N(C)c3ccc(O)cc3)c2)cc1 | -17.8 |
| CCCc1c(O)nc(SCCN(CC)CC)n(C(=O)c2ccccc2)c1=O.Cl | -58 |
| CCOC(=O)Nc1cccc(Nc2ccccc2)c1 | -74.8 |
| CC1CCCCN1S(=O)(=O)c1ccc(C(=O)N(CCCN(C)C)c2nc3cc4c(cc3s2)OCO4)cc1.Cl (centres unmarked) | -81.1 |
| CCCOC(=O)c1ccc(Oc2c(-c3ccc(O)cc3O)n[nH]c2C)cc1 | -2.68 |
| CC(=O)c1ccc(NC(=O)c2ccc3c(=O)n4c(nc3c2)CCCCC4)cc1 | -5.23 |
| CC(=O)c1ccc(NC(=O)CSc2nc(=O)n(CCN3CCOCC3)c3c2CCC3)cc1 | -7.74 |
| CCc1nnc(NC(=O)CSc2ccc(-c3nc4ccccc4[nH]3)cn2)s1 | 5.82 |
| CCOC(=O)C1CCCCN1C(=O)CCc1c(C)nc2cc(-c3ccccc3)nn2c1C (centres unmarked) | -64.4 |
| Cc1ccc(-n2[nH]c(C)c(C=Nc3ccc(S(=O)(=O)Nc4nccs4)cc3)c2=O)c(C)c1 | -35 |
| CCN1CCN(CCc2nc3cc(NC(=O)COc4ccccc4)ccc3n2C)CC1 | -49.8 |
| CCN(CC)CCCNC(=O)c1cc(Sc2nnc(C)s2)nc2ccccc12 | -40.4 |
| CCN(CCCNC(=O)COc1cc(=O)n(CC)c2ccccc12)c1ccccc1 | -52.5 |
| Cc1ccc2[nH]c(CN3CCC(CO)(CC4CCCCO4)CC3)c(C)c2c1 (centres unmarked) | -43.7 |
| CC(C)(C)C1=C(C#N)C(c2cccnc2)C(C#N)=C(N)O1 (centres unmarked) | 4.42 |
